SMILES strings stand for the structures. This is part of a sample that, as a whole, favours compounds with a hit. Of some 83,000 tested, about 20% had one in any assay.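 Testing used 96-well plates and a 48-hour single-concentration exposure. Example: -40 means 40% of the starting cells died.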 The source made the active and inactive calls. Rule for the calls: active = growth percent below 10; inactive = the rest.

The subject of the assay is DU-145 prostate. The assay is described as follows: NCI-60 one-dose screen, 48 h (100 = growth as untreated, 0 = no growth, -100 = all killed). The note with it: 10 µM unless noted.
For `Clc1nnc2c3ccccc3ccn12`, the growth is 105% (inactive).

Turning to `COc1ccc(-c2nn(C(=O)NCCN(C)C)cc2-c2ccncc2)cc1Cl`, the growth is 77.6% (inactive).

In the case of `CCN1C(=O)N(CC)C2C1NN=c1s/c(=C\c3ccco3)c(=O)n12` (stereo unspecified), the growth was 3.04% (active).

For `CC(C)N(C(=S)SSC(=S)N(C(C)C)C(C)C)C(C)C`, the growth was 109% (inactive).

Consider `CC(C)=CC[C@@H]1CC2(CC=C(C)C)C(=O)C(OC3(C(=O)c4ccccc4)C(=O)C4(CC=C(C)C)C[C@@H](CC=C(C)C)C(C)(C)C(CC=C(C)C)(C4=O)C3=O)(C(=O)c3ccccc3)C(=O)C(CC=C(C)C)(C2=O)C1(C)C` (stereo partly specified), for which the growth was 2.13% (active).

`CCCCCCCCCCCCCCCC1=NCCN1`: the growth is 72.6% (inactive).

For `COc1cc([N+](=O)[O-])cc(OC)c1OC`, the growth is 115% (inactive).

For `NNC(=O)CSc1nc2scc(-c3ccccc3)c2c(=O)n1-c1ccccc1`, the growth was 111% (inactive).

Consider `C=CCN(CC#N)CC=C`, for which the growth was 112% (inactive).

On to `CCOC(=O)Cn1c(-c2nonc2NC(=O)c2ccccc2F)nc2ccccc21`, for which the growth was 53.2% (inactive).

Consider `CCCCCCCOc1cccc(/C=C2\N=C3SCCCN3C2=O)c1`, for which the growth was 94.5% (inactive).

With `Cc1c2c(cc3c1[nH]c1ccccc13)C=NCC2`, the growth is 94.9% (inactive).

With `COc1cc(OC)c(Cl)cc1N`, the growth is 114% (inactive).

For `CS(=O)(=O)c1ccc(C(=O)Nc2ccc(Cl)c(-c3ccccn3)c2)c(Cl)c1`, the growth is 24.7% (inactive).

Regarding `Cc1cc([N+](=O)[O-])c(C)cc1N`, the growth is 115% (inactive).

`COc1cnc2c(c1)C(=O)c1c-2n(CCCN2CCNCC2)c(=O)c2cc(Cl)ccc12`: the growth is -95.8% (active).

Turning to `COc1cc(/C=C2\CN(C(=O)OC(C)(C)C)C/C(=C\c3ccc(O)c(OC)c3)C2=O)ccc1O`, the growth is 101% (inactive).

Turning to `CCN1C(=O)C(C)C=C(C)C=C1C` (stereo unspecified), the growth was 90.7% (inactive).

For `COCc1nc(NS(=O)(=O)c2ccc(N)cc2)nc(C)c1Br`, the growth was 116% (inactive).

On to `O=c1c2cc(Br)cc(Br)c2nc(-c2ccc(Cl)cc2)n1/N=C\c1ccccc1F`, for which the growth is 96% (inactive).

Take `CCCCCCCCCCCCCC1=NC(C)(C)CN1C(C)C`: the growth was 9.58% (active).

Consider `CCC(=O)OCc1ccc(OC)cc1`, for which the growth was 123% (inactive).

Consider `Fc1ccc(-c2cnc3nonc3n2)c(F)c1`, for which the growth is 100% (inactive).

As for `O=S(=O)(Nc1ccc2ccccc2c1)N1CCCCC1`, the growth is 78.4% (inactive).

For the compound `CCn1c(Cc2ccccc2Nc2c(Cl)cccc2Cl)nnc1SCC(=O)Nc1cccc(OC)c1`, the growth is 94% (inactive).

Consider `CCN(CC)CC(=O)Nc1c(C)ccc(N)c1C`, for which the growth is 107% (inactive).

In the case of `C=C1C[C@@]2(C)C(CC[C@]3(C)C2CC=C2C4CC(C)(C)C[C@@H](OC(=O)/C(C)=C\C)[C@]4(C(=O)O)CC[C@]23C)C(C)(C)C1=O` (stereo partly specified), the growth was 10.3% (inactive).

Regarding `C=C1C(=O)O[C@H]2[C@H]1CC/C(COC(=O)NCc1cccc(OC)c1)=C\CC[C@@]1(C)O[C@@H]21`, the growth is 19.7% (inactive).

Consider `CCCCOc1nc2ccccc2cc1/C=C/c1cc(/C=C/c2cc3ccccc3nc2OCCCC)n(-c2ccccc2)n1`, for which the growth is 113% (inactive).

`CCCCc1nc(Cl)c(C2CC(c3ccc(S(N)(=O)=O)cc3)=NN2c2cc(Cl)cc(Cl)c2)[nH]1` (stereo unspecified): the growth was 70.8% (inactive).

For `O=C(N/N=C\c1cc(Br)ccc1O)c1ccncc1`, the growth is 39.4% (inactive).

For the compound `CC(C)C/C=C/C=C/C(=O)N[C@@H](CC(N)=O)C(=O)N[C@@H]1C(=O)N[C@H](c2ccc(O)cc2)C(=O)N[C@H](CCCN)C(=O)N[C@H]([C@@H](C)O)C(=O)N[C@H](c2ccc(O)cc2)C(=O)N[C@H](c2ccc(O)cc2)C(=O)N[C@H]([C@H](C)O)C(=O)N[C@H](Cc2ccccc2)C(=O)N[C@H](CCCN)C(=O)N[C@H](c2ccc(O[C@H]3O[C@@H](CO)[C@@H](O)[C@@H](O)[C@H]3O[C@@H]3O[C@H](CO)[C@H](O)[C@H](O)[C@@H]3O)cc2)C(=O)N[C@H]([C@H](C)O)C(=O)N[C@H](c2ccc(O)cc2)C(=O)NCC(=O)N[C@H](CC(C)C)C(=O)N[C@H](C)C(=O)N[C@H](c2ccc(O)c(Cl)c2)C(=O)O[C@@H]1C(N)=O`, the growth was 90.6% (inactive).

For the compound `CN(C)c1ccc(/C=C\c2cccc[n+]2C)cc1`, the growth was 70.1% (inactive).

As to `COC(=O)CSc1ccc(Cl)cc1`, the growth is 111% (inactive).

Turning to `S=C(S)Oc1cccc2cccnc12`, the growth is 105% (inactive).

Consider `O=C1NN(C(=O)c2ccccc2)C(c2ccc(Cl)c(Cl)c2)=C/C1=C\c1ccccc1[N+](=O)[O-]`, for which the growth is 25.3% [6.75 µM] (inactive).

For the origin of these results see PubChem BioAssay (NCI).
